This is a sample that favours compounds with a hit; in the whole collection about 1.6% have one here.
KCNQ2 block – inhibitors of rat KCNQ2 potassium channel | CHO-K1 KCNQ2, FluxOR thallium flux, 20 min; hits give low values | B-score at 10 µM | actives 1.1% (n = 310,000) | O88943;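 active means fluorescence ratio B-score at most minus 3 library SDs, with starting brightness B-score within 2 library SDs, cut at about -5.5 in these data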
Target sequence (O88943 whole entry, looked up): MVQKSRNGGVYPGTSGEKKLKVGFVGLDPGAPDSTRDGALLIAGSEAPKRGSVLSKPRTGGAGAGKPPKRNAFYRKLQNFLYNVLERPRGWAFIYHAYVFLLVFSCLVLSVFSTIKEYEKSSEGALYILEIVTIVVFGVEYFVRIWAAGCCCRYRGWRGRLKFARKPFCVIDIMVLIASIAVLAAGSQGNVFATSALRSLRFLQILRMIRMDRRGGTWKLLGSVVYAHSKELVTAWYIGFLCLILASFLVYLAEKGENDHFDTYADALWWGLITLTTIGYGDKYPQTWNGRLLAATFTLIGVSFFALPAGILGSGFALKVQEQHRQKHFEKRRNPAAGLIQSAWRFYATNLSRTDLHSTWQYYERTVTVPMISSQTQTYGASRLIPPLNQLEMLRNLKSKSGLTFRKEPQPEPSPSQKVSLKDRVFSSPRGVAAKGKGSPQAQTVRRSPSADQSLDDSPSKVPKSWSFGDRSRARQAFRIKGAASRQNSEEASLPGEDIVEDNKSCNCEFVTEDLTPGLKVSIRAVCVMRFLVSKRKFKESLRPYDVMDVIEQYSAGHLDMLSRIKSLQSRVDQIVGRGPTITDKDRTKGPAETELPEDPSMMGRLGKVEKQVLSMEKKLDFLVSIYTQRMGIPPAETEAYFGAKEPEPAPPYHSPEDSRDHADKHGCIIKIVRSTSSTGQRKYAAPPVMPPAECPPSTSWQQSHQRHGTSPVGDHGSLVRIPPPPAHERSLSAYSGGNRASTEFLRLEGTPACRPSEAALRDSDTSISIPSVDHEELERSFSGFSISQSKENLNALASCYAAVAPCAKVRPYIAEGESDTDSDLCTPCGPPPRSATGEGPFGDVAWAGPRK
KCNQ2 enhance – potentiators of rat KCNQ2 potassium channel | AID 2239 | O88943 | CHO-K1 KCNQ2, FluxOR thallium flux fluorescence; hits give high values | actives 0.54% (n = 310,000) | B-score at 10 µM;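 active means fluorescence ratio B-score at least 3 SD of library B-scores, with initial fluorescence B-score within 3 of them, cut at about 5.3 in these data; same plate scores as AID 2156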;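 further: B-score of peak minus minimum over baseline fluorescence ratio after K+ and Tl+ stimulus; positive B-score means potentiation of KCNQ2 with more thallium influx and brighter signal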
KCNQ2 block conf – confirmation of rat KCNQ2 potassium channel inhibitors | shares compounds with KCNQ2 block | KCNQ2-expressing cells, thallium flux, inhibition; hits give low values | activity change, negative = inhibition, % at 10 µM | actives 57% (n = 1,000) | AID 493025;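 further: 0% = vehicle wells and values are ratio percent relative to vehicle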
KCNQ1 spec – KCNQ2 inhibitor that also affects human KCNQ1 channel. shares compounds with KCNQ2 block. KCNQ1-expressing cells, FluxOR thallium flux fluorescence; hits give low values. activity change, negative = inhibition, % at 10 µM. actives 15% (n = 1,000);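 active means activity change at least 3 SD of negative controls below their mean in both duplicate wells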;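 further: CHO cells stably transfected with KCNQ1 and depolarized by potassium stimulus; peak minus minimum fluorescence over baseline after thallium addition; 0% = vehicle negative control and -100% = blank without thallium stimulus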
CHO parental ctr – counter-screen for KCNQ2 inhibitors: effect in parental CHO cells; shares compounds with KCNQ2 block; thallium flux counter-screen; hits give low values; activity change, % at 10 µM; actives 14% (n = 1,000); AID 493029;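 further: 0% = vehicle negative controls with stimulus buffer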
KCNQ2 inh confirm – confirmation of rat KCNQ2 potassium channel inhibitors; shares compounds with KCNQ2 block; KCNQ2-expressing cells, automated patch clamp current; calls only at 10 µM; actives 49% (n = 550); AID 588531
Active calls of the source: *; i = inactive; · = not tested or not shown; + = active, no number. Unless noted, how the calls were made is not given here.

SMILES | KCNQ2 block | KCNQ2 enhance | KCNQ2 block conf | KCNQ1 spec | CHO parental ctr | others
COc1ccccc1NC(=O)c1cc(-c2ccc(C)o2)nc2ccccc12 | -8.1* | -8.1 | -34%* | i | i | KCNQ2 inh confirm=+
Cc1ccc(O)c(NC(=O)CCC2CCCCC2)c1 | i | 0.28 | · | · | ·
Nc1c(Cl)cc(-c2csc(N3CCCC3c3nc4cc(Cl)c(Cl)cc4n3CCCO)n2)cc1Cl (stereo not given) | i | · | · | · | ·
c1ccc(C(NCCNC(c2ccccc2)c2ccccc2)c2ccccc2)cc1 | -7.2* | -7.2 | -28%* | i | i | KCNQ2 inh confirm=i
N/C(=N\OC(=O)COc1ccc(Br)cc1)c1ccncc1 | i | 0.68 | · | · | ·
Cc1ccccc1-n1c(C)nnc1SCC(=O)NC1CCCc2ccccc21 (stereo not given) | -7.7* | -7.7 | i | i | i
Cc1ccccc1OCCn1cc(C(=O)C(=O)N2CCOCC2)c2ccccc21 | -8.5* | -8.5 | -33%* | i | i | KCNQ2 inh confirm=+
COc1ccc2ncc(S(=O)(=O)c3ccccc3)c(N3CCN(c4ccccc4)CC3)c2c1 | i | · | · | · | ·
CC(C)OP(=O)(OC(C)C)C(Nc1ccccc1)c1cccnc1 (stereo not given) | i | · | · | · | ·
COc1ccc(CS(=O)(=O)c2nc(C)cc(C)c2S(C)(=O)=O)cc1 | i | 0.85 | · | · | ·
O=C(Nc1cccnc1)c1cc(-c2cccc(Br)c2)nc2ccccc12 | -6.7* | -6.7 | -28%* | i | i | KCNQ2 inh confirm=i
CC(C)NCC1CCc2cc(CO)c([N+](=O)[O-])cc2N1 (stereo not given) | i | · | · | · | ·
Cc1ccc(C(=O)c2ccccc2C(=O)OCC(=O)NCC2CCCO2)cc1 (stereo not given) | i | 1.4 | · | · | ·
O=c1c2ccccc2nc(COc2ccccc2)n1/N=C/c1ccco1 | -10* | -10 | i | i | i
C=CCc1ccccc1OCC(O)CN1C(=O)c2ccccc2C1=O (stereo not given) | -12* | -12 | i | i | i
O=C(c1ccc(Br)cc1)N1CCC(C(=O)N2CCN(c3ccccc3)CC2)CC1 | i | 1.5 | · | · | ·
CC(=O)N1CC=CC1(CC(C)C)C(=O)NCCc1c[nH]c2ccccc12 (stereo not given) | i | 0.88 | · | · | ·
CC/C(=N\O)c1c(O)c2c(n(-c3ccccc3)c1=O)CCCC2 | i | · | · | · | ·
CCOC(=O)c1c(C)nc2c(c1-c1ccccc1)C(=O)c1ccccc1-2 | -12* | -12 | -30%* | i | i | KCNQ2 inh confirm=+
CN(Cc1ccccc1)C(=O)COC(=O)c1ccccc1NS(=O)(=O)c1cccc(N)c1 | i | · | · | · | ·
O=C(O)c1cc([N+](=O)[O-])cc2c1C=Cc1ccccc1O2 | i | 1.7 | · | · | ·
COc1ccccc1NC(=O)c1cc(-c2cc(OC)c(OC)c(OC)c2)nc2ccccc12 | -8.9* | -8.9 | i | i | i
Cn1c(Cc2cccs2)nnc1SCC(=O)Nc1ccccc1F | i | · | · | · | ·
Cc1ccc(NC(=O)N2N=C(c3ccc(F)cc3)CC2c2ccc(F)cc2)cc1 (stereo not given) | -7.9* | -7.9 | i | i | i
CC(c1ccccn1)N(CCN(C)C)C(=S)Nc1cccc(F)c1 (stereo not given) | i | 1.3 | · | · | ·
SMILES | KCNQ2 block | KCNQ2 enhance | KCNQ2 block conf | KCNQ1 spec | CHO parental ctr | others
O=C(NCC1CCCO1)c1cccc2ccccc12 (stereo not given) | i | 0.01 | · | · | ·
C=C(C)C1CC=C(C)/C(=N/NC(=O)COc2cccc3ccccc23)C1 (stereo not given) | -9.2* | -9.2 | i | i | i
CCOc1ccc2c(c1)-c1c(ssc1=S)C(C)(C)N2C(=O)c1ccco1 | -8.8* | -8.8 | i | i | i
CC(C)C[C@H](NC(=O)N1CCn2c1nc1ccccc12)C(=O)NCc1ccccc1 | -6.7* | -6.7 | i | i | i
CCCCn1c(-c2csc3ccccc23)n[nH]c1=S | i | 0.12 | · | · | ·
O=C(NC1CCCCC1)C(c1cccnc1)N(CCc1ccccc1)C(=O)Cc1cccs1 (stereo not given) | i | · | · | · | ·
CCOC(=O)c1c(-c2ccccc2)oc2ccc(OCC)cc12 | i | · | · | · | ·
Cc1c(NC(=S)NC(=O)c2ccc(Br)o2)c(=O)n(-c2ccccc2)n1C | i | · | · | · | ·
Cc1ccccc1C(=O)Oc1cccc(Nc2ncnc3ccccc23)c1 | -9.6* | -9.6 | i | i | i
Cc1ccc(O)c(C(CC(=O)NC(C)C)c2ccccc2)c1 (stereo not given) | i | 0.44 | · | · | ·
Cc1cc(C(=O)Nc2ccccc2C)c2ccccc2n1 | i | · | · | · | ·
CN(C)C(CNC(=O)c1ccc(-c2ccccc2)cc1)c1ccccc1 (stereo not given) | -6.6* | -6.6 | i | i | i
CC(=O)OC1COC(n2c(O)c(N=NC(N)=S)c3ccccc32)C(OC(C)=O)C1OC(C)=O (stereo not given) | i | 1 | · | · | ·
CCOC(=O)c1c(NC(C)=O)sc(/C(C)=N/Nc2ccc(C(=O)O)cc2)c1C | i | 0.79 | · | · | ·
CCOc1cccc(C(=O)Nc2ccccc2C(=O)N2CCOCC2)c1 | i | · | · | · | ·
CC(=O)/C(CN1CCCCC1)=N\O | i | · | · | · | ·
C/C(=N\Nc1nc(N2CCCCCC2)nc(N2CCCCCC2)n1)c1ccccc1 | -9.2* | -9.2 | -28%* | i | i | KCNQ2 inh confirm=+
O=C(O)c1cccc(S(=O)(=O)N2CCN(Cc3ccc4c(c3)OCO4)CC2)c1 | i | · | · | · | ·
O=C(NCc1ccncc1)c1ccc(S(=O)(=O)Nc2ccccc2)cc1 | i | 0.12 | · | · | ·
CCNC(=O)NC(=O)C(C)Oc1ccc(Br)cc1Br (stereo not given) | i | · | · | · | ·
COc1cccc(C(=O)N2c3cc(C)ccc3OCC2C(C)(C)C)c1 (stereo not given) | i | · | · | · | ·
Cc1sc2nc(CSc3ccccc3)nc(N3CCC(C(N)=O)CC3)c2c1C | i | 1.4 | · | · | ·
CCN(Cc1ccccc1)C(=O)CCc1nnc(CCCc2ccccc2)o1 | -10* | -10 | -26%* | i | i | KCNQ2 inh confirm=+
Cc1ccc2c(c1)N(CC(=O)NC1CCC(C)CC1)C(=O)c1cccnc1O2 (stereo not given) | i | 0.02 | · | · | ·
O=C(NCc1ccc(F)cc1)C1CCCN(C(=O)Nc2ccc(F)cc2)C1 (stereo not given) | i | 0.58 | · | · | ·
SMILES | KCNQ2 block | KCNQ2 enhance | KCNQ2 block conf | KCNQ1 spec | CHO parental ctr | others
C=CCNC(=S)Nc1nc2c(cc1C(=O)OCC)CCCC2 | i | 4.3 | · | · | ·
CCCn1c(=O)c(C(=O)NNS(=O)(=O)c2ccc(Cl)cc2)c(O)c2ccccc21 | i | · | · | · | ·
CC(C)[C@H](NS(=O)(=O)c1ccc(Cl)cc1)C(=O)OCC(=O)NCCN1C(=O)CSC1=O | i | 0.99 | · | · | ·
COCCNC(=O)Cc1cn(C)c2ccccc12 | i | 1.1 | · | · | ·
Cc1ccccc1NC(=O)NC1(C(=O)N2CCC(C(N)=O)CC2)CCCCC1 | i | 1 | · | · | ·
O=C(c1ccccc1)c1nc2ccccc2n(CCCn2c(=O)c(C(=O)c3ccccc3)nc3ccccc32)c1=O | -9* | -9 | i | i | i
COc1cccc(CC(=O)Nc2ccccc2C(=O)N2CCOCC2)c1 | i | 0.29 | · | · | ·
N#Cc1cc(-c2ccc(Cl)cc2)cnc1Sc1ccccc1 | i | · | · | · | ·
Cn1cccc1/C=N/NC(=O)c1sc2ccccc2c1Cl | i | · | · | · | ·
COc1ccc(OCCCCn2c(CO)nc3ccccc32)cc1 | i | 0.55 | · | · | ·
